Records with an inconclusive call do not appear. Entries that show only a call come without a potency. Calls of active or inactive are those of the source. Calls follow the shape of the full dose curve.
test: cAMP Responsive Elements (CRE) small molecule agonists, cell-based qHTS assay (AID 1963590); details: CRE-bla HEK293T, beta-lactamase FRET ratio, 3 h; series mostly up to 92.4 µM
Source text: U.S. Tox21 Program National Center for Advancing Translational Sciences [NCATS] Division of Preclinical Innovation [DPI] U.S. Environmental Protection Agency [EPA] National Institutes of Environmental Health Sciences [NIEHS] National Toxicology Program [NTP] U.S. Food and Drug Administration [FDA] Tox21 Assay Overview: CREB (cyclic-AMP Responsive Element Binding Protein) is a cellular transcription factor. It binds to certain DNA sequences called cAMP Responsive Elements (CRE) and regulates the transcription of the genes. […] This cell line can be used to find agonists/antagonists of the cyclic AMP signaling pathway. The activation of the report gene under culture conditions can be detected by fluorescence intensity. This cell line has been used to screen the Tox21 10K compound library to identify agonists that induce oxidative stress.
Tox21 Assay Protocol Summary: CRE-bla Hek 293T cells were suspended in assay medium (DMEM containing 10% dialyzed FBS, 0.1 mM NEAA, 1 mM sodium pyruvate and 25 mM HEPES) and dispensed at 2,000 cells/5 uL /well into 1536-well black wall/clear bottom plates using a Multidrop Combi (ThermoFisher Scientific, Waltham, MA) dispenser. After the assay plates were incubated at 37 C/5% CO2 for 18 hrs, 23 nL of compounds dissolved in DMSO, positive controls or DMSO only was transferred to the assay plate by a pintool workstation (Kalypsys, San Diego, CA). After the plates were incubated at 37 C/5% CO2 for 3 hrs, 1 uL of LiveBLAzer B/G FRET substrate (Invitrogen, Carlsbad, CA) was added to each well using Bioraptr Flying Reagent Dispenser (FRD, Aurora Discovery, San Diego, CA). The plates were incubated at room temperature for 2 h.

Compound | Potency
CCCC[n+]1ccccc1C | inactive
CCCCCON=O | inactive
CCCBr | inactive
O=C(O)C(Cl)(Cl)Cl | inactive
COC(C)(C)C | inactive
Clc1ccc(C(Cl)(Cl)Cl)cn1 | inactive
Nc1ccc(Cc2ccc(N)cc2)cc1 | inactive
C=CC(=O)OCC(C)C | inactive
N[C@@H](Cc1ccc(N(CCCl)CCCl)cc1)C(=O)O | inactive
CN(C)c1nc(=O)n(C2CCCCC2)c(=O)n1C | inactive
CC(=O)C(C)(C)C | inactive
CCC(Cl)[N+](=O)[O-] (stereo not given) | inactive
Cc1cnc[nH]1 | inactive
CCCCN(CCCC)N=O | inactive
COS(=O)(=O)OC | inactive
CCCCCCCCCc1ccc(O)cc1 | inactive
CC(C)=CCN1CC[C@@]2(C)c3cc(O)ccc3C[C@@H]1[C@@H]2C | inactive
O=C(NC(=O)c1c(F)cccc1F)Nc1cc(Cl)c(OC(F)(F)C(F)C(F)(F)F)cc1Cl (stereo not given) | inactive
Cc1nn(-c2cc(NS(C)(=O)=O)c(Cl)cc2Cl)c(=O)n1C(F)F | inactive
c1ccc(N2CCNCC2)cc1 | inactive

Compound | Potency
CCCCCCCCCCCCOS(=O)(=O)O | inactive
COS(=O)(=O)c1ccc(C)cc1 | inactive
CC(O)CN(CC(C)O)CC(C)O (stereo not given) | inactive
Cc1ccc(N)cc1N | inactive
C=CCN=C=S | inactive
CC(C)C(=O)OCC(C)(C)C(OC(=O)C(C)C)C(C)C (stereo not given) | inactive
Cc1ccc(Cl)c(O)c1 | inactive
C=CCO | inactive
O=C(O)C(Cl)Br (stereo not given) | inactive
CC(C)CCON=O | inactive
Cc1cc(O)ccc1Cl | inactive
COP(=S)(OC)SCN1C(=O)c2ccccc2C1=O | inactive
CCOP(=O)(OCC)Oc1ccc([N+](=O)[O-])cc1 | inactive
CCCn1cc[n+](C)c1 | inactive
O=[N+]([O-])CCO | inactive
CC(C#N)CCC#N (stereo not given) | inactive
O=C(Cl)/C=C/C(=O)Cl | inactive
CC(C)(C)OOC(C)(C)C | inactive
CN(N=O)c1ccccc1 | inactive
CCC[N+](=O)[O-] | inactive

Source: PubChem BioAssay (Tox21)
